Bioassay records deposited in PubChem BioAssay by National Center for Advancing Translational Sciences (NCATS).
Shown are actives, neighbours in structure and some others; about 11% of the full set was active somewhere.
Sfp PPTase inh: qHTS Assay for Inhibitors of Bacillus subtilis Sfp phosphopantetheinyl transferase (PPTase); actives 3.5% (n = 310,000); Biochemical Sfp PPTase activity, qHTS; Potency, µM, for inactives: largest response in the series, negative = inhibition, hits mostly inhibitors; AID 1490, 2009; 4'-phosphopantetheinyl transferase ffp (Bacillus subtilis), Q9F4F7;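 note: the enzyme is Sfp with the accession as filed and its product quenches rhodamine fluorescence; potency is the fitted concentration of half-maximal effect; 0% = enzyme reaction without inhibitor and -100% = no enzyme wells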
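Compounds were incubated with enzyme (final 15 nM) for 15 min at room temperature before substrate addition started the reaction. Fluorescence at 525 nm excitation, 598 nm emission was recorded immediately and after 30 minutes.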
Tau FP inhib: qHTS for Inhibitors of Tau Fibril Formation, Fluorescence Polarization; Microtubule-associated protein tau (Homo sapiens), P10636; K18 P301L tau heparin fibrillization, Alexa594 FP, 6 h; Potency, µM (titrated, usually from 57.7 µM), without a hit: top-dose activity, negative = inhibition, usual class: inhibitors; actives 0.39% (n = 280,000); note: potency is the fitted concentration of half-maximal effect; nearly all actives have a fitted effect of over 55% in size
Target sequence (P10636 561-689 P618L limits assumed): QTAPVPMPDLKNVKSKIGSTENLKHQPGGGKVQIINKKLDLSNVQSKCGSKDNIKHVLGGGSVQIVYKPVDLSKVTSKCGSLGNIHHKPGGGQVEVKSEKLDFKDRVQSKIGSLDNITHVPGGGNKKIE
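Recombinant K18 P301L […], labeled with Alexa 594 at 0.24 uM over 15 uM unlabeled; heparin inducer 20 uM final; 37 C, 6 hr; FP endpoint.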
G9a block: qHTS Assay for Inhibitors of Histone Lysine Methyltransferase G9a; actives 8.8% (n = 350,000); Histone-lysine N-methyltransferase EHMT2 (Homo sapiens), Q96KQ7; Potency, µM (top dose mostly 102 µM), for inactives: top-dose activity, negative = inhibition, hits mostly inhibitors; G9a H3K9 monomethylation, AlphaScreen, 2 h; note: potency is the fitted concentration of half-maximal effect; nearly all actives have a fitted effect of over 75% in size
Target sequence (Q96KQ7 913-1193 limits assumed): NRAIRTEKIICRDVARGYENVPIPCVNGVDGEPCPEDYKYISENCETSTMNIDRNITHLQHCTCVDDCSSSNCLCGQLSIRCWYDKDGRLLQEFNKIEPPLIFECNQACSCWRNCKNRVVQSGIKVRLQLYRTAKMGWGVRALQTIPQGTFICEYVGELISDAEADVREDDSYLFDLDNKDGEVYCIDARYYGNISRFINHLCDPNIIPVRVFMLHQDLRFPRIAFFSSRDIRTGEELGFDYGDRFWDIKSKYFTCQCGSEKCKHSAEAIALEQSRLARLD
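Enzyme 20 nM + cpd, 15 min RT; add b-H3K9 pep 500 nM / SAM 20 uM; 2 h RT; anti-H3K9me1 Ab 0.5 ug/mL + SA donor / anti-rabbit acceptor beads 20 ug/mL each, 10 min; AlphaScreen read.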
Tau fluor cs: Counterscreen qHTS for Inhibitors of Tau Fibril Formation, Fluorescence Polarization. tau K18 P301L Alexa594 fluorescence, heparin fibrillization. Potency, µM (highest dose often 57.7 µM), for inactives: top-dose activity change, negative = decrease. actives 0.93% (n = 280,000); note: potency is the fitted concentration of half-maximal effect; nearly all actives have a fitted effect of over 55% in size
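Human K18 P301L tau (15 uM unlabeled plus 0.24 uM Alexa 594-labeled, final) in 100 mM sodium acetate pH 7 was mixed with compound and 20 uM heparin and incubated 6 hr at 37 C.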
Tau ThT inhib: qHTS for Inhibitors of Tau Fibril Formation, Thioflavin T Binding | AID 1460, 2008 | Potency, µM (top dose mostly 57.4 µM), without a hit: at the highest dose activity, negative = inhibition, usual class: inhibitors | actives 2.1% (n = 270,000) | Microtubule-associated protein tau (Homo sapiens), P10636 | recombinant tau K18 P301L (four-repeat tau fragment), heparin-induced fibrillization, ThT fluorescence; note: potency is the fitted concentration of half-maximal effect; nearly all actives have a fitted effect of over 55% in size
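In this qHTS, human K18 P301L tau is incubated with compound and heparin for 6 hr at 37 C, and Thioflavin T fluorescence then reports fibril load.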
Coupling enz: qHTS Assay for Inhibitors of Fructose-1,6-bisphosphate Aldolase from Giardia Lamblia: Coupling assay counterscreen; actives 0.67% (n = 290,000); coupling enzyme system counterscreen, AmpLite Red fluorescence; activity change, negative = inhibition, % at 58.2 µM, hits read low; in the data active = activity change below about -30%
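Compounds tested against the coupling enzymes alone at 57.5 uM final; readout was AmpLite Red fluorescence (525/598 nm) after 20 min at RT.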
* = called active by the depositor; ? = inconclusive; . = no result shown; [ ] = dose if it differs, or a comment. Unless noted, calls come from the whole dose curve; as a rule, active = well fitted curve in the direction sought with a large enough effect; inconclusive = small, poorly fitted or top-dose-only effect, or another doubt; inactive = no such curve, though single readings can be large; an effect the other way counts as inactive or inconclusive. Unless noted, % is set by controls: 0 for no effect and ±100 for the full control effect.

SMILES	Sfp PPTase inh	Tau FP inhib	G9a block	Tau fluor cs	Tau ThT inhib	Coupling enz
CC1=CC(c2ccccc2)n2nc(N3C(=O)CCC3=O)nc2N1 (centres undefined)	-7.6%	-0.6%	20µM*	-1.8%	-6.5%	5.9
COc1ccccc1NC(=O)Nc1ccc(-n2ccc(C(F)(F)F)n2)cc1	8.4%	?	-24.3%	14.1µM*[quencher]	?	-13.4
COC(=O)N/N=C\c1cccc(OC(=O)c2cccs2)c1	6.2%	-12.5%	15.0%[59 µM]	-15.9%	-12.5%	-0.4
COc1ccc(CCN(C)C(=O)CSc2nnc(C3CC3)n2N)cc1OC	.	.	39.8µM*	.	.	.
Cc1ccc(C)c(N2CCN(C(=O)c3cc4c(=O)oc5ccccc5c4s3)CC2)c1	.	-4.4%	-0.8%[59 µM]	-13.2%	-4.1%	.
Oc1ccc(/C=N/N2CCCCC2)cc1O	50.1µM*	.	-9.9%[2.33 µM]	.	.	-7.0
CCn1c(O)c(/C=C2\C=Nc3ccccc32)sc1=Nc1ccccc1	27.0%	12.9%	33.8%	?	-12.1%	-0.1
Cc1ccccc1C(=O)NCCNC(=O)c1ccccn1	15.3%	.	17.2%	.	.	0.4
COc1ccccc1NC(=O)NCC(c1ccco1)N1CCCCC1 (centres undefined)	12.3%	2.7%	0.4%	3.1%	3.0%	2.1
Cc1ccc(NC(=O)CSCC(=O)N2CCCc3ccccc32)cc1	.	.	44.7µM*	.	.	.
Oc1ccccc1/C=N/n1cnn(Cc2ccccc2Cl)c1=S	?	-1.8%	3.55µM*	-0.9%	11.5%	1.7
CCC1CCCCN1S(=O)(=O)c1ccc(C(=O)Nc2nnc(C3=COCCO3)o2)cc1 (centres undefined)	17.6%	.	14.9%	.	.	.
CCN(CC)c1ccc(NC(=O)c2cc(OC)cc(OC)c2)c(C)c1	5.1%	8.9%	2.51µM*	-19.5%	?	-0.3
COc1ccc2cc(C(=O)C3CCCN(Cc4cnc(N5CCOCC5)s4)C3)ccc2c1 (centres undefined)	9.1%	4.1%	39.8µM*	-8.0%	-7.6%	-0.3
O=C1[C@@H]2Cc3c([nH]c4ccccc34)[C@@H](c3ccccc3)N2C(=O)[C@@H]2Cc3c([nH]c4ccccc34)[C@@H](c3ccccc3)N12	?	?	14.1µM*	-15.2%	0.1%	-2.9
CC(=O)N1N=C(c2cccs2)CC1c1cc2cc(C)ccc2nc1Cl (centres undefined)	12.2%	-1.3%	42.8%[12.7 µM]	-8.6%	-4.6%	3.3
O=C(Nc1nc(-c2ccccn2)cs1)C12CC3CC(CC(O)(C3)C1)C2	39.8µM*	1.1%	28.2µM*	-11.7%	-13.5%	-4.3
Cc1ccc(S(=O)(=O)NNC(=O)c2snnc2C)cc1	?	?	10µM*	-4.0%	0.9%	9.6
COC(=O)[C@H](CCSC)NC(=O)c1cc2c(cn1)[nH]c1ccccc12	8.91µM*	.	1.78µM*	.	.	0.0
COc1ccc(CC(=O)Nc2sc3c(c2C(N)=O)CCCC3)cc1	10.9%	.	6.5%	.	.	5.0
O=C(NS(=O)(=O)c1ccc(F)cc1)O[C@@H]1C(=O)c2cc(Br)ccc2O[C@H]1c1ccc2c(c1)OCO2	-10.4%	?	.	-13.3%	?	1.2
COc1ccc(N2CCN(C(=O)c3ccc(Cn4nc(C)c([N+](=O)[O-])c4C)o3)CC2)cc1	16.7%	.	3.55µM*	.	.	-0.6
C[C@@H](CN1C2=NC[C@H](C)N2C[C@H]1Cc1ccc(O)cc1)NC(=O)CCC1CCCCC1	17.5%	6.4%	7.0%[12.7 µM]	0.9%	1.3%	-0.3
COc1cccc(NC(=O)C2CCCN(S(C)(=O)=O)C2)c1 (centres undefined)	8.2%	.	.	.	.	0.0
Cc1ccc(Nc2sc(C(=O)c3ccccc3)c(N)c2C(=O)Nc2ccc(Cl)cc2)cc1	.	-3.1%	11.2µM*	?	?	.
SMILES	Sfp PPTase inh	Tau FP inhib	G9a block	Tau fluor cs	Tau ThT inhib	Coupling enz
COc1cc(SC#N)ccc1N=Cc1c(C)[nH]n(-c2ccc(Cl)cc2)c1=O	-0.2%	?	-6.5%[12.7 µM]	-23.3%	11.2µM*	3.3
O=C(CCSc1ccccc1)OCn1nnc2ccccc2c1=O	-13.6%	-2.5%	85.0%	-8.0%	-4.6%	-0.7
CNC(=O)CSc1nc2ccccc2c(=O)n1-c1cc(OC)ccc1OC	5.2%	-1.6%	23.4%[59 µM]	-3.8%	-4.9%	1.8
CCCOc1cccc(C2C(C(=O)c3ccc(C)o3)=C(O)C(=O)N2c2nc(C)c(C(C)=O)s2)c1 (centres undefined)	-19.3%	.	15.8µM*	.	.	6.8
CC(C)OCCCNC(=O)CCCn1c(SCC(=O)c2ccc(F)cc2)nc2c(sc3ccccc32)c1=O	.	-9.4%	-30.5%[59 µM]	-6.6%	-0.3%	.
COc1ccc(OC)c(C2C(C(=O)c3ccc(C)o3)=C(O)C(=O)N2c2cc(C)on2)c1 (centres undefined)	?	.	50.1µM*	.	.	.
O=C(O)CCC(=O)Nc1ccc(-n2ccc(C(F)(F)F)n2)cc1	-18.8%	-6.4%	.	-6.7%	.	0.9
CCOC(=O)CSc1nnc(SCCN2C(=O)c3ccccc3C2=O)s1	-5.3%	-4.7%	?	-15.8%	?	8.6
O=C(CSc1nc(Nc2ccccc2)nc(N2CCOCC2)n1)Nc1ccc([N+](=O)[O-])cc1	25.0%	?	6.7%[2.33 µM]	12.6µM*[quencher]	?	-4.5
CC1CN(C(=O)c2cc3c(=O)n4ccccc4nc3n2C)CC(C)O1 (centres undefined)	10.7%	.	-9.9%[0.0925 µM]	.	.	.
Cn1c(C(=O)NCCCN2CCN(c3ccccc3F)CC2)cc2c(=O)n(C)c3ccccc3c21	-7.9%	-0.2%	50.1µM*	-14.5%	-17.5%	-1.0
CCCC(=O)Nc1nnc(C2CCCO2)s1 (centres undefined)	-24.3%	-3.8%	12.9%[0.501 µM]	1.7%	-2.8%	0.4
O=C(CSc1nnc2ccc(-c3ccco3)nn12)Nc1ccccc1F	.	.	14.1µM*	.	.	.
CN(C)S(=O)(=O)c1ccc(C(=O)NCCSc2c(-c3ccc(Cl)cc3)[nH]c3ccccc23)cc1	.	-15.0%	?	14.1µM*[quencher]	-11.7%	.
CCc1ccccc1NC(=O)CN(c1ccccc1)S(=O)(=O)c1ccsc1C(=O)OC	.	2.4%	17.4%[59 µM]	-15.1%	-13.7%	.
Nc1cc(S(=O)(=O)Nc2ccc(Cl)cc2)ccc1N1CCOCC1	20µM*	-13.3%	28.2µM*	-14.3%	-14.8%	2.5
